In PubChem BioAssay AID651949 (Broad Institute, 2012):
Entries with a potency or affinity are not part of this list. Activity calls are given as the source filed them.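 How the source made its calls: active means compounds lowering cell ATP signal whose fitted half-maximal concentration is at most twice the top tested dose; inconclusive means flat curve with 30 to 70% signal loss, or poor fit; inactive means the rest.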

Assay: HEK293T cell cytotoxicity, dose response, cytotoxicity control, CellTiter-Glo luminescence, dry powder, set 6 (AID 651949)
Settings: HEK293T viability, CellTiter-Glo ATP luminescence, 48 h; series mostly up to 26 µM

Question: With `N#Cc1ccc(-c2nnc(SCc3ccccc3)o2)cc1` as the compound, how does the outcome read?
Answer: The outcome was “inactive”.

Question: Which outcome does the source give for `N#Cc1cccc(-c2nnc(SCc3ccccc3)o2)c1` here?
Answer: The outcome was “inactive”.

Question: Which outcome does the source give for `c1ccc(CSc2nnc(-c3ccc(-c4ccccc4)cc3)o2)cc1` here?
Answer: The outcome was “inactive”.

Question: With `Clc1ccc(-c2nnc(SCc3cn(Cc4ccccc4)nn3)o2)cc1` as the compound, how does the outcome read?
Answer: The outcome was “inactive”.

Question: For `c1ccc(-c2ccc(CSc3nnc(-c4ccccc4)o3)cc2)cc1`, which outcome is on record?
Answer: Its outcome is “inactive”.

Question: Which outcome does the source give for `c1ccc(CSc2ncc(-c3ccccc3)o2)cc1` here?
Answer: The outcome was “inactive”.

Question: Which outcome does the source give for `Fc1cccc(CSc2nnc(-c3ccccc3)o2)c1` here?
Answer: Its outcome is “inactive”.

Question: With `c1ccc(-n2cc(CSc3nnc(C4CCCC4)o3)nn2)cc1` as the compound, how does the outcome read?
Answer: The outcome was “inactive”.

Question: For `FC1(F)CN(CCSc2nnc(-c3ccccc3)o2)C1`, which outcome is on record?
Answer: Its outcome is “inactive”.

Question: For `Fc1ccc(-c2nnc(SCc3cn(Cc4ccccc4)nn3)o2)cc1`, which outcome is on record?
Answer: The outcome was “inactive”.

Question: With `c1ccc(-c2nnc(SCCN3CCCC3)o2)cc1` as the compound, how does the outcome read?
Answer: Its outcome is “inactive”.

Question: With `Cc1ccccc1-c1nnc(SCc2ccccc2)o1` as the compound, how does the outcome read?
Answer: Its outcome is “inactive”.

Question: Which outcome does the source give for `Brc1ccc(-c2nnc(SCc3ccccn3)o2)cc1` here?
Answer: The outcome was “inactive”.

Question: Which outcome does the source give for `COc1ccccc1-c1nnc(SCc2ccccn2)o1` here?
Answer: The outcome was “inactive”.

Question: For `FC(F)(F)Oc1ccc(-c2nnc(SCc3ccccc3)o2)cc1`, which outcome is on record?
Answer: Its outcome is “inactive”.

Question: With `c1ccc(-c2nnc(SCc3cccnc3)o2)cc1` as the compound, how does the outcome read?
Answer: The outcome was “inactive”.

Question: For `O=S(Cc1ccccc1)c1nnc(-c2ccccc2)o1` (configuration not stated), which outcome is on record?
Answer: The outcome was “inactive”.

Question: Which outcome does the source give for `CC1(O)CN(CCSc2nnc(-c3ccccc3)o2)C1` here?
Answer: Its outcome is “inactive”.

Question: For `Fc1ccc(CSc2nnc(-c3cccnc3)o2)cc1`, which outcome is on record?
Answer: The outcome was “inactive”.

Question: With `c1ccc(CSc2nnc(-c3cnco3)o2)cc1` as the compound, how does the outcome read?
Answer: Its outcome is “inactive”.

Question: For `FC(F)(F)Oc1ccc(CSc2nnc(-c3ccccc3)o2)cc1`, which outcome is on record?
Answer: Its outcome is “inactive”.

Question: For `CN(C)CCSc1nnc(-c2ccccc2)o1`, which outcome is on record?
Answer: The outcome was “inactive”.
